According to PubChem BioAssay (NCI):
This is part of a sample that, as a whole, favours compounds with a hit. Of some 79,000 tested, about 15% had one in any assay. Rule as the data show it: active = growth inhibition above about 70%; inactive = the rest.

Assays:
[1] = NCI Yeast Anticancer Drug Screen. Data for the rad50 strain (AID 155);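 also: 0% = growth of vehicle-only cultures of the same strain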; conditions: S. cerevisiae rad50 strain growth inhibition, active compounds read high; at 50.0 µM unless noted
Outline: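 Inhibition values express reduced yeast growth in compound-treated cultures relative to vehicle-treated controls.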

[2] = NCI Yeast Anticancer Drug Screen. Data for the mec2-1 strain (AID 157); conditions: S. cerevisiae mec2-1 strain, active compounds read high; at 50.0 µM unless noted
Outline: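 Vehicle-treated cultures served as reference for growth inhibition of compound-exposed mec2-1 yeast.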

[3] = NCI Yeast Anticancer Drug Screen. Data for the sgs1 mgt1 strain (AID 161);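 also: 0% = growth of cultures given vehicle only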; conditions: S. cerevisiae sgs1 mgt1 strain, active compounds read high; at 50.0 µM unless noted
Outline: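 Read-out: growth inhibition vs vehicle controls. Cells: mutant yeast strain deficient in DNA damage repair.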

[4] = NCI Yeast Anticancer Drug Screen. Data for the cln2 rad14 strain (AID 165);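 also: 0% = growth equal to vehicle treated cultures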; conditions: S. cerevisiae cln2 rad14 strain, active compounds read high; at 50.0 µM unless noted
Outline: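 Each compound was tested on cln2 rad14 yeast. Inhibition of growth was calculated against vehicle-exposed controls.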

[5] = NCI Yeast Anticancer Drug Screen. Data for the bub3 strain (AID 167); conditions: S. cerevisiae bub3 mutant strain, active compounds read high; at 50.0 µM unless noted
Outline: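 Steps: expose the mutant yeast strain to compound; grow alongside vehicle-treated cultures; measure growth; express inhibition against the vehicle cultures.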

[6] = NCI Yeast Anticancer Drug Screen. Data for the mlh1 rad18 strain (AID 175); conditions: S. cerevisiae mlh1 rad18 strain growth inhibition, active compounds read high; at 50.0 µM unless noted
Outline: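 Vehicle-treated cultures served as the reference for growth inhibition in a yeast strain carrying DNA damage repair alterations exposed to each compound.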

Measured: growth inhibition

Cc1ccc(CC2CC(=O)NC2=O)cc1 (stereo unspecified)
inactive: [1] 13.6% | [2] -2.95% | [3] 22.1% | [4] 2.15% | [5] 10.5% | [6] -3.8%

O=C(Nc1nccs1)c1ccccc1F
inactive: [1] 3.8% | [2] -0.9% | [3] -12.2% | [4] -53.3% | [5] -8.45% | [6] -3.15%

O=P(O)(O)OC1OC(CO)C(O)C(O)C1O (stereo unspecified)
inactive: [1] -16.5% | [2] -26.2% | [3] -3.9% | [4] -25.6% | [5] -24.8% | [6] -4.75%

N#C/C(=C1/c2cc([N+](=O)[O-])ccc2-c2c1cc([N+](=O)[O-])cc2[N+](=O)[O-])N1CCCCC1
inactive: [1] -25.4% | [2] -5.3% | [3] 2.5% | [4] -17.8% | [5] -22.8% | [6] -13.7%

CCOc1ccccc1N=C(NC(=O)CC)SC
inactive: [1] 39% | [2] 26.8% | [3] -7.15% | [4] 12.1% | [5] 32.3% | [6] 52%

CCCCCCCCCCCCC(C)O (stereo unspecified)
inactive: [1] -23.2% | [2] -50.1% | [3] -18.8% | [4] 5.05% | [5] -21.1% | [6] -24.8%

COc1cc(OC)c(OC)cc1/C=C/c1nc2ccccc2s1
inactive: [1] 25.1% | [2] 20.1% | [3] 41% | [4] 18.8% | [5] 46.9% | [6] 3%

N#Cc1sc2c(c1OC(=O)c1cccs1)c(=O)n(-c1ccccc1)c(=S)n2-c1ccccc1
inactive: [1] 3.1% | [2] 10.4% | [3] 17.2% | [4] -5.55% | [5] 25.8% | [6] 15.2%

CCOC(=O)c1cc(C)ncc1N
inactive: [1] 9.85% | [2] 7.4% | [3] -7.1% | [4] 13.2% | [5] -0.95% | [6] 3.3%

COC(=O)CC(NC(=O)OCc1ccccc1)C(=O)NCC(=O)Oc1ccc([N+](=O)[O-])cc1 (stereo unspecified)
inactive: [1] 21.1% | [2] 11.8% | [3] 12.2% | [4] 12.2% | [5] 5.75% | [6] 8.5%

CC1(O)CCCC1(C)O (stereo unspecified)
inactive: [1] -29.1% | [2] -21.1% | [3] -19.1% | [4] -38.9% | [5] -21.7% | [6] -23.8%

Cc1[nH]nc2c1C(=O)C=C(N(CCO)c1ccccc1)C2=O
inactive: [1] -24.6% | [2] 5.35% | [3] 2.25% | [4] 11.2% | [5] -11.9% | [6] -6.55%

CCOC(=O)C1=C(c2ccccc2)OC(N)=C(C#N)C1c1ccccc1Cl (stereo unspecified)
inactive: [1] 28.4% | [2] 18.7% | [3] 24.6% | [4] -21.4% | [5] 39.9% | [6] 51.5%

O=C(NCCOC(=O)OCCNC(=O)NC1CCCCC1)NC1CCCCC1
inactive: [1] -12.8% | [2] -30% | [3] 0.9% | [4] 4.1% | [5] 4.1% | [6] -13.5%

COc1cc(C2c3cc4c(cc3OC(NN=C(C)C)C2C)OCO4)cc(OC)c1O (stereo unspecified)
inactive: [1] 14.2% | [2] 1.7% | [3] 9.65% | [4] 4.5% | [5] 12.8% | [6] 10.9%

CS(=O)(=O)OC1Cc2ccccc2C1
inactive: [1] 12.6% | [2] -0.3% | [3] -2.35% | [4] -6.1% | [5] -5% | [6] 9.9%

CC(=O)CC(=O)c1ccc(C(=O)CC(C)=O)cc1.[Fe]
inactive: [1] -8.1% | [2] -2.35% | [3] -8.3% | [4] 11.7% | [5] 14.4% | [6] 2.15%

OC(c1ccccc1)c1ccc(C(O)c2ccccc2)cc1 (stereo unspecified)
inactive: [1] -14.2% | [2] -19.1% | [3] -8.85% | [4] 33.3% | [5] 5.5% | [6] -8.75%

COCC(C)OC(=O)COc1ccccc1 (stereo unspecified)
inactive: [1] 1.05% | [2] -21.6% | [3] -10.4% | [4] -46.5% | [5] -4.35% | [6] -6.65%

CCOC(=O)Cc1ccc(N(CCO)CCO)cc1
inactive: [1] 5.15% | [2] 7.4% | [3] 22.8% | [4] -0.2% | [5] 12.9% | [6] 5.55%

CC(CC(=O)O)(CC(=O)O)C(=O)O
inactive: [1] 16.1% | [2] -17.9% | [3] -28.9% | [4] 12.6% | [5] -29.4% | [6] -22.9%

c1ccc2c3c([nH]c2c1)CCCC3
inactive: [1] -1.6% | [2] 1.2% | [3] -10.2% | [4] -31.4% | [5] 11.5% | [6] -1.25%

OCCc1ccc2ccccc2n1
inactive: [1] 6.05% | [2] 14.2% | [3] 10.7% | [4] 6.2% | [5] -0.8% | [6] 3.5%

CCCCCCCCCCSCC(=O)O
inactive: [1] -12.8% | [2] -24.6% | [3] -15.5% | [4] -3.3% | [5] -30.6% | [6] -29.5%

COc1cc(CNc2nc3ccc(C(F)(F)F)cc3nc2-c2ccccc2)cc(OC)c1OC
inactive: [1] -14.3% | [2] -3.05% | [3] -28.4% | [4] -10.2% | [5] 2.25% | [6] -4.55%

O=C(Nc1ccc(Cl)cc1)Nc1nnc(-c2cccc(Cl)c2)o1
inactive: [1] 5.8% | [2] 5.75% | [3] 26.9% | [4] -51.9% | [5] 0.2% | [6] 15%

CN(C)CCCNC(=O)N/N=C/c1ccccc1
inactive: [1] 13.9% | [2] -13.8% | [3] -13.8% | [4] -6.3% | [5] -39.7% | [6] -21.1%

O=C(Nc1ccc(-c2cn3ccccc3n2)cc1)c1ccccc1O
inactive: [1] 7.7% | [2] -11.8% | [3] 20.6% | [4] 36.1% | [5] 10.2% | [6] 4.75%

CCN(CC)c1c(C)c(-c2ccccc2)n[n+]([O-])c1-c1ccccc1
inactive: [1] 35.9% | [2] 24.1% | [3] 14.4% | [4] 1.85% | [5] 17.9% | [6] 24.8%

COc1ccccc1NC(=O)c1ccccc1
inactive: [1] 23.2% | [2] 11.3% | [3] 4.95% | [4] -9.25% | [5] 2.75% | [6] 16.1%

O=C(Nc1ccccc1)Nc1ccc2c(c1)oc1ccccc12
inactive: [1] 8.85% | [2] 6.7% | [3] 9.6% | [4] 28% | [5] 10.9% | [6] 25.6%

Clc1ccccc1Br
inactive: [1] 2.85% | [2] -11.2% | [3] 4.65% | [4] 0.55% | [5] 2.25% | [6] -8.3%

Cc1cc(-c2cccc3ccccc23)[n+]([O-])cc1C
inactive: [1] 15.6% | [2] 1.15% | [3] 17.2% | [4] -16.3% | [5] -24.1% | [6] 11.8%

CC(C)(C)C(=O)/C(=C/C(=O)O)C(C)(C)C
inactive: [1] -0.1% | [2] 10.7% | [3] 1.25% | [4] 7.6% | [5] -0.9% | [6] -0.95%

O=[N+]([O-])c1ccc(/C=N/Nc2nnc3c4ccccc4c4ncccc4c3n2)o1
inactive: [1] -20.8% | [2] -14.6% | [3] -23.6% | [4] -29.8% | [5] -33.8% | [6] 16.9%

O=C(Cc1nc2ccccc2s1)C(=O)Nc1cccc(C(F)(F)F)c1
inactive: [1] -4.95% | [2] 8.75% | [3] -10.7% | [4] 7.95% | [5] 6.1% | [6] -6%

CN1c2ccccc2C2CCCCC21 (stereo unspecified)
inactive: [1] 11.6% | [2] 9.7% | [3] 2.15% | [4] -20.2% | [5] 22.8% | [6] 4.25%

Oc1ccccc1C1CCCC1
inactive: [1] 5.55% | [2] -10% | [3] -4.75% | [4] 3.7% | [5] 0.25% | [6] -2.45%

CCOC(=O)c1ccc(NCc2ccc(CNc3ccc(C(=O)OCC)cc3)cc2)cc1
inactive: [1] -35.4% | [2] -18.2% | [3] -36.2% | [4] -11.8% | [5] -21.4% | [6] -27%

O=CNc1nc[nH]c1-c1noc(=O)[nH]1
inactive: [1] -2.75% | [2] -9.5% | [3] -3.5% | [4] -23.9% | [5] -10.8% | [6] -6.8%

Cc1ccc(OCc2ccc([N+](=O)[O-])cc2)cc1
inactive: [1] 1.8% | [2] -12.2% | [3] -12.6% | [4] 13.9% | [5] -16.4% | [6] -16.8%
